# Measurements published in ChEMBL document CHEMBL1961873, “Compounds: GSK PKIS; Assays: Nanosyn kinase panel” (2012).
# Experiments:
# [1] = target: Sphingosine kinase 1 (Homo sapiens) (UniProt Q9NYA1); conditions: at 1 µM;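 note: mean SPHK1 inhibition value reported from the GSK PKIS kinase panel screen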
# [2] = target: T1, Sphingosine kinase 2 (Homo sapiens) (UniProt Q9NRA0); conditions: at 0.1 µM
# T1 sequence (whole entry): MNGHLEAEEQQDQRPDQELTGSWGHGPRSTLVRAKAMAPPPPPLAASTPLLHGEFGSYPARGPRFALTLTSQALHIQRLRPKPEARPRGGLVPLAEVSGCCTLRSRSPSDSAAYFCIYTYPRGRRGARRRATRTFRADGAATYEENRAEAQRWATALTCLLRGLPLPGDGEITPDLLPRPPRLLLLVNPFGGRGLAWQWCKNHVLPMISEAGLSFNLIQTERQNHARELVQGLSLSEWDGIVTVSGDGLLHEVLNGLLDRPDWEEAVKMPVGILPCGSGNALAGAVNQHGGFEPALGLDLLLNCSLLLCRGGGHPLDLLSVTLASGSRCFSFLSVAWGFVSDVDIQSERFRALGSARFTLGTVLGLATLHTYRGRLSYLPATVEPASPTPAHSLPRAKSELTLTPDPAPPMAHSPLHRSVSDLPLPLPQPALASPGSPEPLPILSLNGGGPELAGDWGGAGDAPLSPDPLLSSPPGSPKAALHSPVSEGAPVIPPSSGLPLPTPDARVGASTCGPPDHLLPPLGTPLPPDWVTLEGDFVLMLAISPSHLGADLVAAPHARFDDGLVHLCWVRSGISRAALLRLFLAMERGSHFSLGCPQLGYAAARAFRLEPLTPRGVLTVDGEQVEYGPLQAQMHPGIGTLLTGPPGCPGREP
# [3] = target: T1, Sphingosine kinase 2 (Homo sapiens); conditions: at 1 µM
# [4] = target: Casein kinase II subunit alpha (Homo sapiens) (UniProt P68400); conditions: at 0.1 µM
# Sequence of Casein kinase II subunit alpha (Homo sapiens) (P68400 whole entry, looked up): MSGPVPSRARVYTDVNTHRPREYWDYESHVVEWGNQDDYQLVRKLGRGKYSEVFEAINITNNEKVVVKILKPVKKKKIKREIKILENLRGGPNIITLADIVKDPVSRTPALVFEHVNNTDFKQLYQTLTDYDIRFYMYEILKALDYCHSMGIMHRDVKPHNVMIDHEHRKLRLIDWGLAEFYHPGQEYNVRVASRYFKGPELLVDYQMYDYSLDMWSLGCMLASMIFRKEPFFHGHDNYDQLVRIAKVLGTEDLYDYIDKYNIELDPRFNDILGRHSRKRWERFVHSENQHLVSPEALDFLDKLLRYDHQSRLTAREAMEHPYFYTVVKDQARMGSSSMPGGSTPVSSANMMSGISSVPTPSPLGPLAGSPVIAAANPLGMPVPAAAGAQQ
# [5] = target: Casein kinase II subunit alpha (Homo sapiens) (UniProt P68400); conditions: at 1 µM
# [6] = target: T2, Inhibitor of nuclear factor kappa-B kinase subunit alpha (Homo sapiens) (UniProt O15111); conditions: at 0.1 µM
# T2 sequence (whole entry): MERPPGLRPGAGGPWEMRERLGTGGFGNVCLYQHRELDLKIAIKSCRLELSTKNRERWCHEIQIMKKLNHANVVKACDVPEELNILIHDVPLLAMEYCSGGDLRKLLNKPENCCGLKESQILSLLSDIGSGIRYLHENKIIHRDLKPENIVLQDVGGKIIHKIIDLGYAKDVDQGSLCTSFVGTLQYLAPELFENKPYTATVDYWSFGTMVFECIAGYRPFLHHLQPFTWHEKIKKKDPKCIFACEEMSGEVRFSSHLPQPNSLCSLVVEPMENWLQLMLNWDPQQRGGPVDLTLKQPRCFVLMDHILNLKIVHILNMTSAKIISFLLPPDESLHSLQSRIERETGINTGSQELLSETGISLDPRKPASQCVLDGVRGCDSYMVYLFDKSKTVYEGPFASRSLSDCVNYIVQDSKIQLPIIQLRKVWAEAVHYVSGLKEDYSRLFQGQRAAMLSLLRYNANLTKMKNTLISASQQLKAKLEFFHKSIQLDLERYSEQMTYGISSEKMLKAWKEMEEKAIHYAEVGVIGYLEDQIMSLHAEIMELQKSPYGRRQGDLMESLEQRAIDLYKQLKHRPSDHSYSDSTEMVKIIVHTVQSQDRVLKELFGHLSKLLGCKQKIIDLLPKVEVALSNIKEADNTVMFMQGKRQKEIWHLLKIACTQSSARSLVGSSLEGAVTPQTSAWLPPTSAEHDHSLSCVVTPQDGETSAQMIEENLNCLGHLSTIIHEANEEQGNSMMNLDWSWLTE
# [7] = target: T2, Inhibitor of nuclear factor kappa-B kinase subunit alpha (Homo sapiens); conditions: at 1 µM
# [8] = target: T3, Inhibitor of nuclear factor kappa-B kinase subunit beta (Homo sapiens) (UniProt O14920); conditions: at 0.1 µM
# T3 sequence (whole entry): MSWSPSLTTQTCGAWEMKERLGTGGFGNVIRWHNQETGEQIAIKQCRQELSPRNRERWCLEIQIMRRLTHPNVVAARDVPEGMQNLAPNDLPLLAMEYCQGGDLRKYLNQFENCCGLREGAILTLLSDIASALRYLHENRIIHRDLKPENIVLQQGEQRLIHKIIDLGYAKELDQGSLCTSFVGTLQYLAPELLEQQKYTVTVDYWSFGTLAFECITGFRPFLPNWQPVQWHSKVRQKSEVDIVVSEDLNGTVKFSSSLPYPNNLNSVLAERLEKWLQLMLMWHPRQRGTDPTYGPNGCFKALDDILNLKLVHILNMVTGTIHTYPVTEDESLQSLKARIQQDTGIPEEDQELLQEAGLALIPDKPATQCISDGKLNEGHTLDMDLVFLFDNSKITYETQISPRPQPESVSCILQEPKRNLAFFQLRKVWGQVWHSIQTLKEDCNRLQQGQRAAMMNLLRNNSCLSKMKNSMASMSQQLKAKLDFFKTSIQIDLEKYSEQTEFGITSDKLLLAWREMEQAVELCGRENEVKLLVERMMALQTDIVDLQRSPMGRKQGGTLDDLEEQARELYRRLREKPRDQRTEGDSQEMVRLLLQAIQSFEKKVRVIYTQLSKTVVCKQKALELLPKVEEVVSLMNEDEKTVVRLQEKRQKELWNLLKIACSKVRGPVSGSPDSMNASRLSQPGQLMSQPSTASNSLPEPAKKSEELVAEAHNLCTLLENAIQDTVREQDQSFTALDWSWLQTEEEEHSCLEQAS
# [9] = target: T3, Inhibitor of nuclear factor kappa-B kinase subunit beta (Homo sapiens); conditions: at 1 µM
# [10] = target: T4, Inhibitor of nuclear factor kappa-B kinase subunit epsilon (Homo sapiens) (UniProt Q14164); conditions: at 0.1 µM
# T4 sequence (whole entry): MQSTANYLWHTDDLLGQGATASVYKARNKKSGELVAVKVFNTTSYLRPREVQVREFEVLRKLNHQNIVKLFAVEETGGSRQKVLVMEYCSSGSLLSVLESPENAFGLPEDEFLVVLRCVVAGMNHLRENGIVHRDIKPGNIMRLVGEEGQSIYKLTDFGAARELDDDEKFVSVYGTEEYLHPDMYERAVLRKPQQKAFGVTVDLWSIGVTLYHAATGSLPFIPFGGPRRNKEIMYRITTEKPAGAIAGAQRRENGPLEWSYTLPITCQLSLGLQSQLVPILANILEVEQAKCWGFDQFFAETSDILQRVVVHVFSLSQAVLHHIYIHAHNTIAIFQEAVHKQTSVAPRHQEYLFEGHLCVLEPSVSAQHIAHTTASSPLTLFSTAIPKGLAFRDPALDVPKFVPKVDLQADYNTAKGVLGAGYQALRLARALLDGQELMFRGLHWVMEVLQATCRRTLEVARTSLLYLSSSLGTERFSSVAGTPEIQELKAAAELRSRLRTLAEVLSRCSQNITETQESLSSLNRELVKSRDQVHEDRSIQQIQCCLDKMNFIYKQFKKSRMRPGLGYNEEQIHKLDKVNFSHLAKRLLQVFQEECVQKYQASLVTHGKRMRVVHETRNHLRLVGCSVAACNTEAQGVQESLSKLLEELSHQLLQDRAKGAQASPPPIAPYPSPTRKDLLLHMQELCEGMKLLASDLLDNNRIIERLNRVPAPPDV
# [11] = target: T4, Inhibitor of nuclear factor kappa-B kinase subunit epsilon (Homo sapiens); conditions: at 1 µM
# [12] = target: T5, Serine/threonine-protein kinase Nek1 (Homo sapiens) (UniProt Q96PY6); conditions: at 0.1 µM
# T5 sequence (whole entry): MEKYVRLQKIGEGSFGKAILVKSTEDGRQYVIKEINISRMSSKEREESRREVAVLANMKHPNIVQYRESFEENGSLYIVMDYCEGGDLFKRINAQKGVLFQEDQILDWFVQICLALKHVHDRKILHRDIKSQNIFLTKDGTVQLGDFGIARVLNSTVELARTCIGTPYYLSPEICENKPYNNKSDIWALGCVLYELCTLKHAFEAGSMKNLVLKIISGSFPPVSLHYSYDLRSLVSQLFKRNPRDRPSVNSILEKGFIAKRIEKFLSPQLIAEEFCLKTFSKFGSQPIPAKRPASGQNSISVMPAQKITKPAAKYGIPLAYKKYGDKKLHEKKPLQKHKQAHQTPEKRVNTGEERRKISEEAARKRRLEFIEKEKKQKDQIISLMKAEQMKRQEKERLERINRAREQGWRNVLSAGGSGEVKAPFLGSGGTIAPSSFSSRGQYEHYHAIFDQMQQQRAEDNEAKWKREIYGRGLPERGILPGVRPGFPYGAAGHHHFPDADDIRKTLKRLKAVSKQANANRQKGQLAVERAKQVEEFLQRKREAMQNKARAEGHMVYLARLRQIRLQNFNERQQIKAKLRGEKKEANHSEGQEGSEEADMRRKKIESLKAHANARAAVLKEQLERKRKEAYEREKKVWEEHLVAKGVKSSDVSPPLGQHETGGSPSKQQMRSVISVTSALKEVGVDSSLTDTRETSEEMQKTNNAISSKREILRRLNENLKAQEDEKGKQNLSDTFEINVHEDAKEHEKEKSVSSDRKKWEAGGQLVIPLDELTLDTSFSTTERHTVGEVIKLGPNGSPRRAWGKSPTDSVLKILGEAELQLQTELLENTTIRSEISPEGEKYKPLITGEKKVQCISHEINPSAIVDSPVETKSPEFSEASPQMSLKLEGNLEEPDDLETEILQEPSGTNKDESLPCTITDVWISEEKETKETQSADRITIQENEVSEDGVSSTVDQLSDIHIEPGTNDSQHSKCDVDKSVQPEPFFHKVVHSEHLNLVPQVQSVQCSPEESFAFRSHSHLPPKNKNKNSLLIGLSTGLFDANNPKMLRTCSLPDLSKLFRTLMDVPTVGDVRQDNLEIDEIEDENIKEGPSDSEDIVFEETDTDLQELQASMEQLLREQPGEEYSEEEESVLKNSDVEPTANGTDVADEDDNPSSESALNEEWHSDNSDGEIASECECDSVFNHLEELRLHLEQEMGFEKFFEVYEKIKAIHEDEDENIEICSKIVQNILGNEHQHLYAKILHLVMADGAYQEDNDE
# [13] = target: T5, Serine/threonine-protein kinase Nek1 (Homo sapiens); conditions: at 1 µM
# [14] = target: T6, Serine/threonine-protein kinase Nek2 (Homo sapiens) (UniProt P51955); conditions: at 0.1 µM
# T6 sequence (whole entry): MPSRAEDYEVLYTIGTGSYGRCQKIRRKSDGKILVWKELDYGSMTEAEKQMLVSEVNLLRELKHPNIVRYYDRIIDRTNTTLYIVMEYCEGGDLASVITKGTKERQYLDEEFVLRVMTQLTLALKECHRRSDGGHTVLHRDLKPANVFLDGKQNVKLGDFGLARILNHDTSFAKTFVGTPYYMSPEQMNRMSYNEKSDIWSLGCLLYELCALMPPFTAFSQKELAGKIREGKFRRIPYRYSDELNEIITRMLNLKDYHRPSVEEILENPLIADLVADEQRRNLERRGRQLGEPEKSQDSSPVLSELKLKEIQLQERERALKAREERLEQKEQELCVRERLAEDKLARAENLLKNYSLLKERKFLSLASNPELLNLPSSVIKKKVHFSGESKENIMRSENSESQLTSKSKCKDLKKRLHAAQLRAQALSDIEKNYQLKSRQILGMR
# [15] = target: T6, Serine/threonine-protein kinase Nek2 (Homo sapiens); conditions: at 1 µM
# [16] = target: Serine/threonine-protein kinase Nek6 (Homo sapiens) (UniProt Q9HC98); conditions: at 0.1 µM
# Sequence of Serine/threonine-protein kinase Nek6 (Homo sapiens) (Q9HC98 whole entry): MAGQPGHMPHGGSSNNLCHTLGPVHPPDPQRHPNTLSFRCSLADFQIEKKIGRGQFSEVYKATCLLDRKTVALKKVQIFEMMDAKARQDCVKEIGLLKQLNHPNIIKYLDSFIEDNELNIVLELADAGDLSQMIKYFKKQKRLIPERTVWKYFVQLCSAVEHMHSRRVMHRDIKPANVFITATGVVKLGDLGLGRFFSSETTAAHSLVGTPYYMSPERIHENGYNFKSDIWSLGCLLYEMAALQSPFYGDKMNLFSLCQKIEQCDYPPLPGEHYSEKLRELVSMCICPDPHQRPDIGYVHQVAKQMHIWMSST
# [17] = target: Serine/threonine-protein kinase Nek6 (Homo sapiens) (UniProt Q9HC98); conditions: at 1 µM
# [18] = target: Serine/threonine-protein kinase Nek7 (Homo sapiens) (UniProt Q8TDX7); conditions: at 0.1 µM
# Sequence of Serine/threonine-protein kinase Nek7 (Homo sapiens) (Q8TDX7 whole entry, looked up): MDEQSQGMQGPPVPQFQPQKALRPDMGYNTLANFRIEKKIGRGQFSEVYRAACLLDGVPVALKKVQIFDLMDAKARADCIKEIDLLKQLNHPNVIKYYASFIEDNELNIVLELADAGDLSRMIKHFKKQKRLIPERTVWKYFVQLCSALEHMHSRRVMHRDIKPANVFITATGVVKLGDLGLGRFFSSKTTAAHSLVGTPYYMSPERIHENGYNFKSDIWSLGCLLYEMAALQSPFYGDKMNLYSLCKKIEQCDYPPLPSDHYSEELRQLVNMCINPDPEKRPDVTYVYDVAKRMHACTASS
# [19] = target: Serine/threonine-protein kinase Nek7 (Homo sapiens) (UniProt Q8TDX7); conditions: at 1 µM
# [20] = target: T7, Serine/threonine-protein kinase Nek9 (Homo sapiens) (UniProt Q8TD19); conditions: at 0.1 µM;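 note: reported value is the mean percent inhibition of NEK9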
# T7 sequence (whole entry): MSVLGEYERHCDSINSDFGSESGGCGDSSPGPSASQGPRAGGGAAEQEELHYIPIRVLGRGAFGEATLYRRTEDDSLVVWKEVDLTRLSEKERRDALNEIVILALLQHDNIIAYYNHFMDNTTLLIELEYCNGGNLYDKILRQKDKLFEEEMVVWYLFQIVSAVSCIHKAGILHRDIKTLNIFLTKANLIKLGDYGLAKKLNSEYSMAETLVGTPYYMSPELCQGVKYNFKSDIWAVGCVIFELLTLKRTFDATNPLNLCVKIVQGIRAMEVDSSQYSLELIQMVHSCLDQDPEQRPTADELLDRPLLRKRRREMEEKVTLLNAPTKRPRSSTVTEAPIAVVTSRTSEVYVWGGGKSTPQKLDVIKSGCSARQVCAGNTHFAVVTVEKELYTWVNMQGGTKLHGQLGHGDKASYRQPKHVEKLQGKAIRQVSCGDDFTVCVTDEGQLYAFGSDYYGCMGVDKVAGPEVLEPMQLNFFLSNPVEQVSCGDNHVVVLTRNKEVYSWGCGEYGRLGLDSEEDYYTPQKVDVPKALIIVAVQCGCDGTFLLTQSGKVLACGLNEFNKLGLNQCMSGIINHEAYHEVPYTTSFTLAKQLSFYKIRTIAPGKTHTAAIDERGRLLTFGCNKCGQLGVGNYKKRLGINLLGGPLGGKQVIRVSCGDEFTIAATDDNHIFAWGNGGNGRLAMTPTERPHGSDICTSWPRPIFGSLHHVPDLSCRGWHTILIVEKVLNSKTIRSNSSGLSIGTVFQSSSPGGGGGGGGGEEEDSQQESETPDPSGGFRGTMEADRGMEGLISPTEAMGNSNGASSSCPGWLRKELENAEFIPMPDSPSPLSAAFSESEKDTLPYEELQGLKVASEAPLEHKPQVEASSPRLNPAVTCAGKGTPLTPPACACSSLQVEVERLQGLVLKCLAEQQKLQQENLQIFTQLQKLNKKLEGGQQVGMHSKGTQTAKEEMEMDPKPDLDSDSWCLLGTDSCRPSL
# Sequence of Sphingosine kinase 1 (Homo sapiens) (Q9NYA1 whole entry): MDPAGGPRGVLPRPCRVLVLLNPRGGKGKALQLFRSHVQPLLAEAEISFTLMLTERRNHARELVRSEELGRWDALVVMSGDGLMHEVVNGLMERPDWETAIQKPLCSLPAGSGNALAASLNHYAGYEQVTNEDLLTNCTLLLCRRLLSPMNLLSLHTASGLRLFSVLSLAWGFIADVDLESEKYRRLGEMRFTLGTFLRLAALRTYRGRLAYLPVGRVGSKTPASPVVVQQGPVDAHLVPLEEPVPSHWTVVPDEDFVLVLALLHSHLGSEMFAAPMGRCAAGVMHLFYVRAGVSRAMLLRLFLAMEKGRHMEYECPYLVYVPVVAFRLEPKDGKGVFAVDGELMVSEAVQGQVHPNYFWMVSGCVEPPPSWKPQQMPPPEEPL
structure (smiles),measurement,setting,value
CS(=O)(=O)CCNCc1ccc(-c2ccc3ncnc(Nc4ccc(OCc5cccc(F)c5)c(C(F)(F)F)c4)c3c2)o1,inhibition,[1],-2.4%
same,inhibition,[2],0.03%
same,inhibition,[3],0.79%
same,inhibition,[4],3.22%
same,inhibition,[5],5.65%
same,inhibition,[6],7.6%
same,inhibition,[7],5.45%
same,inhibition,[8],5.87%
same,inhibition,[9],5.15%
same,inhibition,[10],5.42%
same,inhibition,[11],2.73%
same,inhibition,[12],2.28%
same,inhibition,[13],4.09%
same,inhibition,[14],4.44%
same,inhibition,[15],3.68%
same,inhibition,[16],2.48%
same,inhibition,[17],3.62%
same,inhibition,[18],4.72%
same,inhibition,[19],4.32%
same,inhibition,[20],7.55%
